About 590 (28%) of roughly 2,100 compounds were called active. About 42% were inconclusive and are not listed. The list shows a part of the results. Values without a mark were called inactive. Calls follow the shape of the dose curve; as a rule, active = well fitted inhibition curve with a large enough effect; inconclusive = small, poorly fitted or top-dose-only effect; inactive = flat fitted curve, though single readings scatter.
Potency is read from the fitted curve at half-maximal effect.

Chain of DNA dC->dU-editing enzyme APOBEC-3F (Homo sapiens) (Q8IUX4 whole entry, looked up): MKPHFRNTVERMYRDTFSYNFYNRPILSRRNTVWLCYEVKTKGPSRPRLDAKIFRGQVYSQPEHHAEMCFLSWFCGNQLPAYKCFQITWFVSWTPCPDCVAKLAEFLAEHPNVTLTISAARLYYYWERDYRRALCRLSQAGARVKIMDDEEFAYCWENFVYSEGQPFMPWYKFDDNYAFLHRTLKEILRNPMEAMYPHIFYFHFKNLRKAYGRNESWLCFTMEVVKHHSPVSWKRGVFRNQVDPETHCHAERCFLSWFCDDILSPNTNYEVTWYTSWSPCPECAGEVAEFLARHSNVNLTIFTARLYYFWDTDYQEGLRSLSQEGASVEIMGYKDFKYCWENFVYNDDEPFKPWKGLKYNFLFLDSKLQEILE

This experiment deals with DNA dC->dU-editing enzyme APOBEC-3F (Homo sapiens) (UniProt Q8IUX4). Kind of experiment: qHTS for inhibitors of Vif-A3F interactions: Cherry picks. Also: nearly all actives have a fitted effect of over 70% in size.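 As to max response: % of control where 0% means no effect; active compounds raise eYFP fluorescence by blocking Vif-driven A3F loss.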 Conditions: HeLa A3F-eYFP + Vif (tagged APOBEC3F with the HIV-1 protein that degrades it), eYFP fluorescence, 24 h. Put shortly:
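Read-out: yellow fluorescence (ex 488 nm, em 500-530 nm) by laser-scanning cytometer after 24 h compound exposure, several concentrations, at 37 deg C. Cells: HeLa line stably co-expressing Vif and C-terminally eYFP-tagged A3F; MG132 served as positive control.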
Take `COc1cc(/C=C2\COC/C(=C\c3ccc(O)c(OC)c3)C2=O)ccc1O`: the Potency is 14 µM (active). The same measure, in the same setting: in the case of `Cn1cc(/C=C/c2ccnc3ccccc23)c2ccccc21` it was 23.1 µM (active); in that of `Cc1cccc2cc3c(N)c(C(=O)N4CCc5ccccc54)sc3nc12`, 6.51 µM (active); in that of `c1ccc(-c2cnn3c(-c4ccccc4)c(-c4ccccc4)nc3n2)cc1`, 1.84 µM (active). With `CCN(CC)c1ccc(/C=C/C(=O)c2ccc(Br)cc2)cc1`, the max response was -4.77%.

In the case of `CCN1/C(=C/c2cccc[n+]2C)Sc2ccc(OC)cc21`, the Potency was 18.4 µM (active).

Consider `Cc1ccc2nc(C)c(C(=O)NN=C3CCCCCC3)n2c1`, for which the max response is -15.2%. In the case of `CCCCN1C(=O)/C(=C2/Sc3ccccc3N2C)S/C1=N\c1ncn[nH]1`, the Potency was 18.4 µM (active). Regarding `CN(C)S(=O)(=O)c1ccc(N2CCCC2)c(C(=O)N2CCN(S(=O)(=O)c3ccc(F)c(F)c3)CC2)c1`, the max response was 3.41%. With `O=CNc1ccc2c3c(cccc13)-c1ccccc1-2`, the Potency is 14 µM (active). The same measure, in the same setting: in the case of `Cc1cccc2cc(C#N)c(SCC(=O)N3CC(=O)Nc4ccccc43)nc12` it was 4.44 µM (active). Regarding `CCOc1cc(C(=O)NN=C2CCCC2)cc(OCC)c1OCC`, the max response was -3.9%. As for `CCN(CC)C(=O)Cn1c(=O)n(-c2ccccc2)c(=O)c2c3c(sc21)CCC3`, the max response was 1.37%.

With `CC(C)(C)C(=O)/C(=C/c1ccc(Cl)cc1)n1cncn1`, the max response is -2.57%.

For `COCCCNc1nc2ccccc2nc1NS(=O)(=O)c1ccccc1`, the max response was -2.62%.

`Cc1ccc(/C=N/NC(=O)CCCOc2ccc(Cl)cc2Cl)cc1`: the max response was -27.3%.

Consider `CC[n+]1c(C=C2C=C(C)OC(C)=C2)sc2ccccc21`, for which the Potency is 2.31 µM (active). Regarding `Cc1cc(C)c(NC(=O)Cn2c(=O)n(Cc3ccc(C(=O)NCc4ccco4)cc3)c(=O)c3sccc32)c(C)c1`, the Potency was 14.6 µM (active). Turning to `N#CC(C(=O)NCc1ccccc1)c1nc2ccccc2nc1N1CCCC1` (stereo not drawn), the max response was -25.3%.

Take `COc1ccc(-n2c(O)c(/C=N/NS(=O)(=O)c3cc(C)ccc3C)c3ccccc3c2=O)cc1OC`: the Potency is 14.6 µM (active). As to `Cc1ccccc1C1CC(c2cccs2)=NN1S(C)(=O)=O` (stereo not drawn), the max response was -5.18%.

As for `Cc1sc2nc(SCC(=O)N3CCOCC3)[nH]c(=O)c2c1-c1ccccc1`, the max response was -2.85%. For the compound `Cc1ccccc1NC(=O)CSC1=C(C#N)C(c2ccsc2)CC(=O)N1` (stereo not drawn), the max response is -7.98%. With `O=C(CN1c2ccccc2Sc2ccccc21)NNC(=O)Nc1cccc(Cl)c1`, the max response is -28.8%.

For `COc1cc(/C=C/c2ccnc3ccccc23)ccc1N(C)C`, the Potency was 9.2 µM (active). On to `O=C(/C=C/c1cccs1)NCc1ccc2c(c1)OCO2`, for which the max response is 1.53%. Still for that read-out and setting: as for `COC(=O)c1c(-c2ccccc2Cl)noc1/C=C/N(C)C`, the figure is 2.98%; as for `Cc1nc2ccc(NC(=O)c3cc(S(=O)(=O)N(C)c4ccccc4)ccc3Cl)cc2s1`, -11.3%. Regarding `CCOc1ccc(N(C)c2ccc(/C=C3/SC(=S)NC3=O)cc2)cc1`, the Potency is 15.8 µM (active). Consider `CCSC1=NSC2=NC(=O)/C(=C\c3coc4ccccc4c3=O)C(=N)N12`, for which the Potency is 18.4 µM (active). `CCc1ccc2nc(SCC(=O)Nc3ccccc3N3CCOCC3)c(C#N)cc2c1`: the Potency was 1.46 µM (active). For `Cc1c(C(=O)Nc2ccc(C(C)C)cc2)sc2nc3n(c(=O)c12)CCC3`, the max response was -1.94%. The same measure, in the same setting: in the case of `Fc1cccc(Cc2c(-c3ccco3)nc3ccc(Br)cn23)c1` it was -28.7%. For the compound `O=C(O)c1cc(-c2ccc(/C=C3/SC(=S)N(Cc4ccccc4)C3=O)o2)ccc1Cl`, the Potency is 13 µM (active). As to `C=CCOC(=O)C1=C(C)NC(C)=C(C(=O)OCC=C)C1c1cn(-c2ccccc2)nc1-c1ccco1`, the max response was 0.509%.

As to `Cc1ccc(N=C2NC(=O)/C(=C/c3cn(C)c4ccccc34)S2)cc1C`, the Potency was 17.7 µM (active).

For the compound `CCN1/C(=C/c2cc[n+](C)cc2)C=Cc2cc(C)ccc21`, the Potency is 11.6 µM (active). Take `CCCCCCCNc1ccc(/C=C/c2ccnc3ccccc23)cc1`: the Potency is 20.6 µM (active). In the case of `CC(C)c1ccc(C(=O)NCCCNC(=O)c2cnccn2)cc1`, the max response was 1.42%. Still for that read-out and setting: as for `CCOC(=O)c1c(CC(C)C)csc1/N=C/C1C(=O)CCCC1=O`, the figure is -3.21%. On to `CCOC(=O)c1csc(NC(=O)c2cc(-c3ccccn3)nc3ccccc23)n1`, for which the max response is -1.96%. With `COC(=O)c1sc2cc([N+](=O)[O-])cc(SCC(C)C)c2c1N`, the Potency is 13 µM (active). Still for that read-out and setting: as for `Cc1nc2c3cc(F)ccc3n(Cc3ccccc3)c2s1`, the figure is 4.98 µM (active); as for `Cc1ccc(C2C(C(=O)c3cccs3)=C(O)C(=O)N2c2nnc(C)s2)cc1` (stereo not drawn), 19.8 µM (active); as for `CCOC(=O)Nc1cc2c(c(N)n1)N=C(c1ccccc1)CN2`, 0.0259 µM (active). On the same count and under the same terms, in the case of `O=C(Nc1ccccc1-c1nc2ccccc2[nH]1)c1ccc(N2C(=O)CCC2=O)cc1` it was 18.4 µM (active). Still for that read-out and setting: in the case of `CCCCn1c(N)c(N(CC(C)C)C(=O)Cc2ccc(S(=O)(=O)N3CCOCC3)s2)c(=O)[nH]c1=O` it was 23.1 µM (active). As for `Cc1cc(NC(=O)/C(C#N)=C\c2ccc(-c3ccc(SC(F)F)cc3)o2)n(-c2ccccc2)n1`, the Potency is 9.2 µM (active). Regarding `CCOc1ccc2nc(NC(=O)c3nc(SC(C)C)ncc3Cl)sc2c1`, the max response is -25.8%. Same read-out and setting: as for `N#C/C(=C/c1ccc2c(c1)OCO2)C(=O)Nc1ccc(O)cc1`, the figure is -28.5%. On the same count and under the same terms, as for `Cc1ccc(-c2nc(SCCOc3ccccc3C)n3[nH]c(=O)cc3n2)cc1`, the figure is 1.28%; as for `c1ccc(N=NC2=NN(c3ccccc3)CS2)cc1`, 0.337%; as for `COc1ccccc1/C=N/NC(=S)Nc1cccnc1`, -4.95%. Still for that read-out and setting: as for `COc1ccc(-c2nc3cnccn3c2NC2CCCCC2)cc1-c1cccc(Cl)c1`, the figure is -28.6%. Take `Cc1ccc2nc(-c3ccccn3)c(NC3CCCC3)n2c1`: the max response is -1.86%.

`Cc1cnc(NC(=O)CC(C)c2ccccc2)s1` (stereo not drawn): the max response was -26.1%.

On to `CCOC(=O)c1ccc(NC(=O)CSc2nc(-c3ccc(OC)cc3)cc(C(F)(F)F)c2C#N)cc1`, for which the Potency is 18.4 µM (active). Consider `COc1ccc(-c2cnc3c(NC=O)cc(-c4cc(OC)c(OC)c(OC)c4)cn23)cc1OC`, for which the Potency is 15.8 µM (active).

Consider `Cc1cc(N(C)C)c(C)cc1/C=C/c1ccnc2ccccc12`, for which the Potency is 18.4 µM (active). Consider `O=[N+]([O-])c1cc(O)c2ncccc2c1`, for which the max response was -7.28%. For `Cc1ccc(S(=O)c2ccc([N+](=O)[O-])c3nonc23)cc1` (stereo not drawn), the Potency is 18.4 µM (active). On to `CCN(CC)c1ccc(/C=C2\C(=N)N3N=C(CC(=O)N4CCOCC4)SC3=NC2=O)cc1`, for which the Potency is 0.396 µM (active). Still for that read-out and setting: as for `CN(C)c1ccc(/C=C/c2ccnc3ccc(I)cc23)cc1`, the figure is 8.2 µM (active). Same read-out and setting: as for `CSc1nsc(/C=C/Nc2ccc(C)cc2)c1C#N`, the figure is 15.8 µM (active). For the compound `CC(C)C1C(=O)N(Cc2cn(CCC3OCCCO3)nn2)CCS(=O)(=O)N1Cc1ccc(-c2cccc(CO)c2)cc1` (stereo not drawn), the max response is -10.5%.

Consider `Cc1ccc2c(/C=C/c3ccc(N(C)C)cc3)ccnc2c1`, for which the Potency was 18.4 µM (active). For the compound `O=C(O)Cc1sc(NC2CCCCC2)nc1-c1ccc(Cl)cc1`, the max response is -1.51%. For `COC(=O)C1=C(Nc2ccc(C)cc2)C=C(C)C(C(=O)OC)C1c1cccc(OC)c1` (stereo not drawn), the max response is -20.5%. Regarding `COC1=C(OC)C(=O)C(Sc2ccc3ccccc3c2)=CC1=O`, the max response was -9.94%. On to `O=C(NC(=S)Nc1c(Cl)cc(Cl)cc1Cl)c1ccccc1`, for which the max response was -0.292%. The same measure, in the same setting: as for `Cc1cc(C)c(S(=O)(=O)N2CCCCC2CCNC(=O)C(=O)NCc2ccco2)c(C)c1` (stereo not drawn), the figure is -24.9%. As for `O=C(C[n+]1cccc2cc(Cl)ccc21)c1ccc(I)cc1`, the Potency was 20.6 µM (active). On the same count and under the same terms, as for `COc1ccc2nc(SCC(=O)N3CC(=O)Nc4ccccc43)c(C#N)cc2c1`, the figure is 10.3 µM (active).

`CCCCCCc1cc2cc(-c3nnc(-c4ccccc4OC)o3)c(=O)oc2cc1O`: the Potency was 2.8 µM (active).

For the compound `Cn1nnc2c[n+](CC(=O)c3ccc(Cl)cc3)cc(Br)c21`, the Potency was 17.7 µM (active). In the case of `CCN1CCc2c(sc(NC(=O)c3ccc(S(=O)(=O)N(CC)c4ccccc4)cc3)c2C(N)=O)C1`, the Potency was 9.94 µM (active). Same read-out and setting: in the case of `CCNc1cc(N2CCN(C3CCCCC3)CC2)c2noc3c2c1C(=O)c1ccccc1-3` it was 18.4 µM (active); in that of `CN1/C(=C/C=C(/C#N)C(N)=O)C(C)(C)c2ccccc21`, 6.27 µM (active). On the same count and under the same terms, as for `COc1cc(/C=C2\SC(=S)N(Nc3ncc(C(F)(F)F)cc3Cl)C2=O)ccc1O`, the figure is 18.4 µM (active). The same measure, in the same setting: as for `Cc1cc(C(F)(F)F)c(C#N)c(SCC(=O)Nc2nc3ccccc3s2)n1`, the figure is 20.6 µM (active). For the compound `CC1Sc2ccc(C(=O)NCc3ccccn3)cc2NC1=O` (stereo not drawn), the max response is -4.69%.

For the compound `N#CCSc1ccccc1NC(=O)CN1C(=O)NC(CCc2ccccc2)C1=O` (stereo not drawn), the max response was -19.2%. For the compound `C/C(CCC(C)C)=N\NC(=S)NCc1ccccc1`, the max response was -4.2%. For the compound `Nc1c(C(=O)N/N=C/c2ccccc2Cl)oc2nc(-c3ccccc3)cc(-c3ccco3)c12`, the Potency is 2.91 µM (active). `Cc1nnc(SCC(=O)NCc2ccccc2F)c2nn(-c3ccc(Cl)cc3)c(C)c12`: the Potency is 16.4 µM (active).

As to `Cc1ccc(O)c(NC(=O)c2cc(-c3ccccc3O)no2)c1`, the Potency is 18.4 µM (active). With `N#C/C(N=Nc1ccccc1O)=N\Nc1ccccc1O`, the Potency was 14.6 µM (active). Turning to `COc1ccccc1N1CCN(C(=O)c2ccc3ncsc3c2)CC1`, the max response is -21%. The same measure, in the same setting: in the case of `CCCCOc1ccc(-c2nnn(CC(=O)NCc3ccco3)n2)cc1` it was -20.9%. For the compound `CCOc1ccc(CCNC(=O)c2ccc(Cn3c(=O)c4cccn4c4cccnc43)cc2)cc1`, the Potency is 16.4 µM (active). The same measure, in the same setting: as for `Cc1[nH]c2ccccc2c1/C=C/C(=O)c1ccccc1`, the figure is 20.6 µM (active); as for `C=CCN1C(=O)c2cccc3c(N4CCCCC4)ccc(c23)C1=O`, 16.4 µM (active). For `C[n+]1ccc(/C=C/c2c[nH]c3ccc(F)cc23)cc1`, the Potency is 16.4 µM (active).
